IL-1B inflam inh = qHTS for Inhibitors of Inflammasome Signaling: IL-1-beta AlphaLISA Primary Screen; THP-1 LPS/ATP IL-1B secretion, AlphaLISA, 16 h; active compounds read low; activity change, % at 57.5 µM; actives 4.7% (n = 360,000); in the data active = activity change below about -50%; inconclusive = mostly about -30% to -49%
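Secreted IL-1B measured by AlphaLISA bead assay after 16 h compound exposure of THP-1 cells; compounds (final up to 57.5 uM) added 1 h before LPS (250 ng/mL) and ATP (1.25 mM) stimulation; lower signal means less secretion.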
TDP1 cell noCPT = qHTS for Inhibitors of human tyrosyl-DNA phosphodiesterase 1 (TDP1): qHTS in cells in absence of CPT; DT40 Tdp1-/- hTDP1 cells, no CPT, ATP luminescence, 48 h; Potency, µM (doses to about 46.2 µM), most hits filed as inhibitors; actives 15% (n = 420,000); AID 686978, 2013; also: nearly all actives have a fitted effect of over 55% in size
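A cellular qHTS used chicken DT40 cells lacking endogenous Tdp1 but carrying stably transfected human TDP1. Compounds were applied without camptothecin, and cell growth kinetics were judged by ATP-dependent luminescence after ≥48 hr.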
HT1080 IDH1KD tx = qHTS for induction of synthetic lethality in tumor cells producing 2HG: qHTS for the HT-1080-IDH1KD cell line | HT-1080 IDH1 knockdown viability, ATP luminescence, 48 h | Potency, µM (series often up to 46.1 µM), most hits filed as cytotoxic | actives 2% (n = 360,000)
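Viability of IDH1-knockdown HT-1080 fibrosarcoma cells was assessed by CellTiter-Glo after 48 h at 37 °C with titrated compound; concentration-effect curves were classified by fit quality and response size.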
uPA generation = qHTS for Inhibitors of Cell Surface uPA Generation | AID 540303, 2011 | Potency, µM (titrated, usually from 38.3 µM), usual class: inhibitors | actives 0.31% (n = 330,000) | cell surface uPA generation assay, qHTS; active = well fitted inhibition curve with a large enough effect; inconclusive = small, poorly fitted or top-dose-only effect; inactive = no such curve, though single readings can be large or run the other way; tested in mouse RAW 264.7 cells; also: nearly all actives have a fitted effect of over 55% in size
HT1080-NT tox = qHTS for induction of synthetic lethality in tumor cells producing 2HG: qHTS for the HT-1080-NT fibrosarcoma cell line; HT-1080-NT fibrosarcoma viability, CellTiter-Glo ATP luminescence, 48 h; Potency, µM (highest dose often 46.1 µM), usual class: cytotoxic; actives 1.6% (n = 360,000); AID 686970, 2013;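 also: NT is the 2HG producing partner of a matched IDH1 knockdown line; nearly all actives have a fitted effect of over 55% in size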
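Fibrosarcoma NT cells, 750 per well in 5% FBS RPMI, were exposed to compound for 48 hours. Viability: CellTiter-Glo luminescence.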
DT40 TDP1 CPT = qHTS for Inhibitors of human tyrosyl-DNA phosphodiesterase 1 (TDP1): qHTS in cells in presence of CPT; actives 12% (n = 420,000); AID 686979, 2013; Potency, µM (top dose mostly 46.2 µM), actives largely listed as inhibitors; chicken DT40 Tdp1-/-;hTDP1 cells + 20 nM CPT, ATP luminescence, 48 h; also: nearly all actives have a fitted effect of over 55% in size
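Chicken DT40 Tdp1-/- cells stably complemented with human TDP1 were seeded at 400 cells/well in medium containing 20 nM camptothecin, exposed to pin-transferred compounds, and grown at 37 °C for at least 48 hr. Viability was read as ATP luminescence.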
A number is an active result; 0 = inactive; ? = inconclusive; - = no result shown. Shown are actives, neighbours in structure and some others; about 19% of the full set was active somewhere. Unless noted, calls follow the shape of the dose curve; as a rule, active = well fitted curve in the direction sought with a large enough effect; inconclusive = small, poorly fitted or top-dose-only effect, or another doubt; inactive = no such curve, though single readings can be large; an effect the other way counts as inactive or inconclusive.

SMILES | IL-1B inflam inh | TDP1 cell noCPT | HT1080 IDH1KD tx | uPA generation | HT1080-NT tox | DT40 TDP1 CPT
CC(=O)Nc1cccc(-c2csc(Nc3cc(C)ccn3)n2)c1 | -96 | ? | 0 | 0 | ? | ?
[N-]=[N+]=Nc1nc2c(N)ncnc2n1C1OC(CO)C(O)C1O (configuration not stated) | - | 0.58µM | - | - | - | 0.41µM
CCCCN(CC)C(=O)c1ccc2c(c1)NC(=O)c1ccccc1S2 | - | 0 | - | - | - | 0
CN1CCC(C(=O)N2CCCC(C(=O)c3ccc4c5c(cccc35)CC4)C2)CC1 (configuration not stated) | 0 | 18µM | 0 | ? | 0 | ?
Oc1cc(CNC2CCCCC2)c(O)cc1CNC1CCCCC1 | 0 | 5.8µM | 0 | 0 | 0 | 18µM
O=C(Nc1cc(S(=O)(=O)N2CCOCC2)ccc1N1CCOCC1)c1cc2c(s1)CCC2 | -57 | 23µM | 0 | 0 | 0 | 0
O=C(c1cnccn1)N1CCC[C@@]2(CCN(c3ccccn3)C2)C1 | - | 0 | - | - | - | 0
O=S(=O)(c1cccc(Cl)c1)c1nnn2c1nc(NCc1ccc3c(c1)OCO3)c1sccc12 | - | 23µM | - | - | - | ?
CC1CCc2c(sc(NC(=O)Cn3nnc(-c4ccc(C(F)(F)F)cc4)n3)c2C#N)C1 (configuration not stated) | - | 0 | - | - | - | 0
Cc1cc(C)cc(OCC(=O)N2CCN(c3ncccn3)CC2)c1 | 0 | 0 | 0 | 0 | 0 | 0
Cc1ccc(Cl)c(OCC(=O)Nc2cc(S(=O)(=O)N3CCOCC3)ccc2N2CCCC2)c1 | -58.6 | 0 | 0 | 0 | 0 | 16.4µM
COC(=O)c1cc(NC(=O)Cc2coc3cc(OC)ccc23)cc(C(=O)OC)c1 | 0 | ? | 0 | 0 | 0 | 23µM
COC(=O)C(CO)NC(=O)C1CCCN1C(=O)CNC(=O)OCc1ccccc1 (configuration not stated) | 0 | 0 | 0 | 0 | 0 | 0
CCOC(=O)C1(C)CCN1C(=O)c1cccc2ccccc12 (configuration not stated) | 0 | ? | 0 | - | 0 | ?
O=c1c2sc3ccccc3c2n(Cc2ccccc2)c(=O)n1Cc1ccccc1 | - | 0 | - | - | - | 0
CC(CCc1ccc(O)cc1)NCC(O)c1ccc(O)cc1 (configuration not stated) | - | 0 | - | - | - | 0
CCOc1ccc(OCC(=O)OCC(=O)N2CCN(S(=O)(=O)c3ccc(C)cc3C)CC2)cc1 | 0 | 0 | 0 | 0 | 0 | 0
CCOc1ccc(-c2c(=O)n(OCc3ccccc3Br)c3ccccc3[n+]2[O-])c(OCC)c1 | 0 | 23µM | 0 | 0 | 0 | ?
O=C(O)C1CC=CCC1C(=O)N1CCN(c2nc(-c3ccccc3)c3ccccc3n2)CC1 (configuration not stated) | -63 | ? | 0 | 0 | 0 | 18µM
COc1ccc(Oc2c(C=O)c3ccccc3n2C)cc1 | ? | ? | 0 | 0 | 0 | ?
CCN1CCN(C(=O)/C=C/c2ccc(C)cc2)CC1 | 0 | 0 | 0 | 0 | 0 | 0
CC(=O)N(CCc1ccccc1)c1ccc2c(c1)C1CC2CCN1C(=O)OCc1ccccc1 (configuration not stated) | ? | 6.5µM | ? | - | ? | 8.2µM
CC(C)N1CCN(c2ccncc2S(=O)(=O)N2CCN(C)CC2)CC1 | 0 | 0 | 0 | - | 0 | 0

Screening results from PubChem.
